Source: PubChem
An excerpt weighted towards active compounds, which were near 1.7% of everything screened.
TrxR1 substrate: qHTS Assay for Substrates of Mammalian Selenoprotein Thioredoxin Reductase 1 (TrxR1): qHTS; Thioredoxin reductase 1, cytoplasmic (Rattus norvegicus), O89049; purified TrxR1 substrate turnover, NADPH consumption readout; Potency, µM (highest dose often 114 µM), for the others: top-dose activity change, negative = substrate turnover; 390,000 compounds, 0.01% hits; AID 588456, 2011; note: % is set by controls: 0 for no effect and ±100 for the full control effect; nearly all actives have a fitted effect of over 50% in size
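Rat TrxR1, dispensed at 90 nM, was prereduced with 400 uM NADPH (final) for 5 min at ~22 deg C, then incubated with compound 15 min before 400 uM selenite. A first-read NADPH fluorescence drop versus no-compound background flagged substrates.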
Apoferritin bind: qHTS Assay for Identification of Novel General Anesthetics; Ferritin light chain (Equus caballus), P02791; apoferritin/1-aminoanthracene competitive binding, fluorescence; Potency, µM (highest dose often 77.5 µM), without a hit: at the top dose activity change, negative = displacement, hits mostly inhibitors; 350,000 compounds, 0.074% hits; note: % is set by controls: 0 for no effect and ±100 for the full control effect; nearly all actives have a fitted effect of over 20% in size
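Horse-spleen apoferritin (10 uM) in 50% saturated 1-aminoanthracene in PBS was incubated 10 min at room temperature with compound. Fluorescence (ex 380, em 535 nm) was normalized to free and bound 1-AMA, with concentration-response fitted by a four-parameter Hill equation.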
GRP78 ERSR act: qHTS for Inducers of the Endoplasmic Reticulum Stress Response (ERSR) in Human Glioma: qHTS. Potency, µM, without a hit: at the top dose activation, most hits filed as activators. 420,000 compounds, 0.02% hits. U87-MG GRP78 promoter luciferase reporter, 16 h; note: series mostly up to about 76 µM; % of control where 0% means no effect; nearly all actives have a fitted effect of over 35% in size
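Stably transfected U87-MG human glioma cells carrying a GRP78-based luminescent sensor were seeded at 1000 cells/well, pin-dosed with compounds and incubated 16 h. Luciferase reagent was then added, and end-point luminescence was read after 10 min at room temperature.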
IDH1 R132H inh: qHTS for Inhibitors of mutant isocitrate dehydrogenase 1 (IDH1): qHTS; Isocitrate dehydrogenase [NADP] cytoplasmic (Homo sapiens), O75874; IDH1-R132H enzyme, NADPH consumption, diaphorase/resazurin fluorescence; Potency, µM (top dose mostly 76.6 µM), for inactives: top-dose activity change, negative = inhibition, actives largely listed as inhibitors; 390,000 compounds, 0.093% hits; AID 602179, 2012; note: % is set by controls: 0 for no effect and ±100 for the full control effect; nearly all actives have a fitted effect of over 65% in size
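IDH1-R132H (0.5 ug/mL dispensed) in pH 7.5 Tris buffer was preincubated 30 min with compound, then given a substrate mix of 0.016 mM NADPH and 2 mM alpha-KG for 80 min at room temperature; remaining NADPH was read by diaphorase/resazurin fluorescence.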
rTrxR1 inhibitor: qHTS Assay for Inhibitors of Mammalian Selenoprotein Thioredoxin Reductase 1 (TrxR1): qHTS | Thioredoxin reductase 1, cytoplasmic (Rattus norvegicus), O89049 | recombinant rTrxR1, NADPH fluorescence consumption, selenite substrate | Potency, µM (titrated, usually from 114 µM), inactives show top-dose activity change, negative = inhibition, usual class: inhibitors | 390,000 compounds, 1% hits | AID 588453, 2011; note: % is set by controls: 0 for no effect and ±100 for the full control effect; nearly all actives have a fitted effect of over 65% in size
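Rat TrxR1 (90 nM in the dispensed reagent) was pre-reduced with 400 uM NADPH for 5 min at room temperature, then incubated with compound for 15 min. After 400 uM selenite was added, NADPH fluorescence (Ex 340/Em 450 nm) was followed for 8 min.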
ALOX12 inh: Primary qHTS assay for inhibitors of human arachidonate 12S-lipoxygenase (ALOX12): Round 2; Polyunsaturated fatty acid lipoxygenase ALOX12 (Homo sapiens), P18054; 580,000 compounds, 1.1% hits; purified 12hLO, xylenol orange hydroperoxide absorbance; Potency, µM (top dose mostly 108 µM), inactives show top-dose activity change, negative = inhibition, usual class: inhibitors; note: % is set by controls: 0 for no effect and ±100 for the full control effect
Target sequence (P18054 whole entry, looked up): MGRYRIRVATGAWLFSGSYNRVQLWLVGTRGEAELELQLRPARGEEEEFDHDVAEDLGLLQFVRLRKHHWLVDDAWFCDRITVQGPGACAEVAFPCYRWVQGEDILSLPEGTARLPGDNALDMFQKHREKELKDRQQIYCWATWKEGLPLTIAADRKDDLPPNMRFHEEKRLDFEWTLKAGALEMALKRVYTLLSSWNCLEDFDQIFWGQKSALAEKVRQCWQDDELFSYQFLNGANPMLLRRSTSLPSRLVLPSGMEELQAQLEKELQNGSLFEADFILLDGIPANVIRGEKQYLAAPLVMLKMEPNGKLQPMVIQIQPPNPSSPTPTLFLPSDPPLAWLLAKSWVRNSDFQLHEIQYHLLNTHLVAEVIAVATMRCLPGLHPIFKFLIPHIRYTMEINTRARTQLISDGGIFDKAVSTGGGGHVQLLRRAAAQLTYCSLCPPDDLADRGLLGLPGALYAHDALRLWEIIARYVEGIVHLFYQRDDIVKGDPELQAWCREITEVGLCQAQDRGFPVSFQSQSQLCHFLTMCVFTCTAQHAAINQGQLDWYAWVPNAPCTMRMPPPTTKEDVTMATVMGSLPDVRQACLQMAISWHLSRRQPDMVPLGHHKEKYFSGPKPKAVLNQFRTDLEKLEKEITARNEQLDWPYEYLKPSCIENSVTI
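Purified human 12hLO at 150 nM in 25 mM Hepes, 0.01% Triton X-100, pH 7.0, preincubated 15 min at room temperature with compound. Reaction started with 40 uM arachidonic acid, 30 min at room temperature. Hydroperoxide measured by Fe-xylenol orange, 573/405 nm absorbance ratio.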
An asterisk follows results filed as active; u = inconclusive; x = no result shown; ! = not active in a repeat; [ ] = remark or other dose. Calls come from the whole dose curve; as a rule, active = well fitted curve in the direction sought with a large enough effect; inconclusive = small, poorly fitted or top-dose-only effect, or another doubt; inactive = no such curve, though single readings can be large; an effect the other way counts as inactive or inconclusive. Potency is the fitted concentration of half-maximal effect.

SMILES | TrxR1 substrate | Apoferritin bind | GRP78 ERSR act | IDH1 R132H inh | rTrxR1 inhibitor | ALOX12 inh
Cc1cccc(OCCn2c(=S)[nH]c3ccccc32)c1 | 8%[57.1 µM] | 3% | 3% | 5% | -5%[57.1 µM] | u
COc1ccc(C(=O)Nc2ccc3oc(-c4ccccc4)cc(=O)c3c2)cc1OC | x | x | x | x | x | 7%
COC(=O)c1c(C)[nH]c(C(=O)N2CCC(CC(=O)NCc3ccc4c(c3)OCO4)CC2)c1C | x | x | x | x | x | 57%
C#CC(=O)CC1(CN(Cc2ccccc2)C(=O)OC(C)(C)C)CCCCC1 | -5% | x | -7% | -3% | 2µM* | -18%
Cc1cccc2c1-c1sc(C(=O)N(C)c3cccc(C(F)(F)F)c3)cc1CO2 | 40% | 1% | -3% | 7% | 77% | -13%
COc1cc(OC)c(OC)cc1/C=C(/C#N)C(=O)c1c(Cl)cccc1Cl | x | x | x | x | x | 5%
Cc1nn2c(c1-c1cccnc1N1CCOCC1)N(CCC(C)C)CCC2 | x | x | x | x | x | 18µM*
CNc1ccccc(C(=O)/C=C/c2ccccc2OC)c1=O | -11% | 2% | -1% | 5% | 8.9µM* | u
CC(=O)c1c(N2CCN(c3cccc(Cl)c3)CC2)nc(=S)n(-c2ccccc2)c1C | 6% | -7% | -1% | 0% | u | 35µM*
Cc1ccccc1NC1(c2nnnn2-c2ccccc2C)CCCCC1 | x | x | x | x | x | 0%
O=C(Nc1sc2c(c1C(=O)Nc1ccccc1)CCC2)c1ccc(Br)cc1 | 3% | -4% | -2% | 0% | 56µM* | -12%
Cc1cccc2cc(CN(CC3CCCO3)C(=O)c3ccco3)c(=O)[nH]c12 (centres undefined) | 9% | -18% | -2% | 10% | 16µM* | u
O=C(Cc1cccc(Cl)c1)N1CCCC(c2nn(-c3cccc(Cl)c3)c(=O)[nH]2)C1 (centres undefined) | x | x | x | x | x | 16µM*
Cc1ccc(S(=O)(=O)NC(=O)NN2CCCCCC2)cc1 | 7%[57.1 µM] | -1% | -4% | -3% | u | u
O=C(Nc1nc2ccc(F)cc2s1)c1nc(S(=O)(=O)Cc2ccccc2)ncc1Cl | 1% | u | -10% | -5% | 3.5µM* | -23%
CC(=O)N1C(=O)/C(=C2\SC(=S)N(c3c(C)n(C)n(-c4ccccc4)c3=O)C2=O)c2ccccc21 | -8% | -17% | -3% | 4% | -22% | u
CC(C)c1ccc(CNCCSc2nnnn2C)cc1 | -7%[11.4 µM] | -8% | -2% | 14% | 14% | -11%
Cc1ccc(C(=O)c2sc(Nc3ccccc3)c(S(=O)(=O)c3ccccc3)c2N)c(C)c1 | 5%[57.1 µM] | 150% | -4% | -1% | 28%[57.1 µM] | u
CN(C(=O)NC(=O)C1=C(N2CCOCC2)/C(=C/c2ccccc2)CC1)S(C)(=O)=O | 71% | 516% | 0% | -8% | 35µM* | -25%
CCCCOc1ccc(C2c3c(-c4ccccc4O)n[nH]c3C(=O)N2Cc2ccncc2)cc1OC (centres undefined) | -9% | -13% | -2% | u | 14% | -14%
Cc1ccc2nc(SC(Cc3cc(Cl)ccc3Cl)C(=O)O)[nH]c2c1 (centres undefined) | -7%[57.1 µM] | 2% | 2% | 5% | -10%[57.1 µM] | 3%
CC(=O)N1CCN([S+](=O)([O-])c2ccc(Cl)nc2)C(=O)C1 | x | x | x | x | x | -1%[6.33 µM]
CC1=NN(Cc2ccccc2)C(=O)C1C(c1ccc(Cl)cc1)C(C#N)C#N (centres undefined) | -9% | -6% | -3% | -1% | 25µM* | 40µM*
CC(=O)Nc1nc(CC(C)C)cc(-c2ccco2)c1C#N | 160%[57.1 µM] | -8% | -6% | 0% | 30%[57.1 µM] | 13µM*
CSc1cccc(Nc2cc(C)nc3ncnn23)c1 | x | x | x | x | x | -47%
SMILES | TrxR1 substrate | Apoferritin bind | GRP78 ERSR act | IDH1 R132H inh | rTrxR1 inhibitor | ALOX12 inh
C/C(=N/Nc1ccc(S(=O)(=O)Nc2ccc(C)cc2C)cc1[N+](=O)[O-])c1ccco1 | x | x | x | x | x | -1%
Cc1nc(N=Nc2cc([N+](=O)[O-])ccc2Cl)c(COP(=O)(O)O)c(C=O)c1O | x | -19% | -2% | x | x | 11µM*
Cc1cccc(CNc2nc(-c3ccc4c(c3)OCO4)nc3ccccc23)c1 | x | x | -4% | x | x | 40µM*
COc1cc(/C=N/NC(=O)NC23CC4CC(CC(C4)C2)C3)ccc1OCC(N)=O | 0% | -18% | -6% | -1% | 10% | 98%
CC1=C(C(=O)OC(C)C)C(c2ccccc2C)N2C(CC(=O)NCC3CC3)=CSC2=N1 (centres undefined) | x | x | x | x | x | 60%
CN1CCN(C(c2ccc(F)cc2)c2ccc3cccnc3c2O)CC1 (centres undefined) | 1% | x | -4% | 0% | 23% | x
COc1cc(Cl)ccc1-c1cccc(CCOc2cnc3c(ccn3CC(=O)O)c2)c1 | x | x | x | x | x | -21%[176 µM]
O=C(NC(=S)Nc1nc(-c2cccc([N+](=O)[O-])c2)cs1)c1cc(Cl)ccc1Cl | 3%[57.1 µM] | -5% | -3% | -4% | 28µM* | 0%
CCc1cccc(CC)c1NC(=O)COC(=O)c1ccc2ccccc2n1 | x | x | x | x | x | 6.3µM*
O=c1[nH]c(SCc2ccc(C(F)(F)F)cc2)nc2c1cnn2CCO | x | x | x | x | x | 22%
Cn1cc([N+](=O)[O-])c(C(=O)Nc2ccc(C3CCCCC3)cc2)n1 | -9% | 7.9µM* | -9% | 12% | 23% | -27%
COCCSc1ccccc1C(=O)Nc1nnc(C)s1 | 6% | -6% | -3% | 14% | 6% | 11µM*
COc1cccc(CNC(=O)[C@H]2CCCN2C(=O)[C@H]2CCCN2C(=O)N2CCCCC2)c1 | x | x | x | x | x | -6%
CCS(=O)(=O)c1oc(-c2ccc(F)cc2)nc1S(=O)(=O)c1ccc(Br)cc1 | 8% | u | -10% | -24% | 0.56µM* | 5%
CCOc1ccccc1NC(=O)CSc1nc2ccccc2c2nc(CCn3cncc3C)nn12 | -5%[57.1 µM] | u | -3% | 17% | 8%[57.1 µM] | -14%
COc1ccc(C2=NOC(C(=O)Nc3cc(Br)ccc3O)C2)cc1OC (centres undefined) | 3% | -20% | -2% | -9% | 18% | 10µM*
CCn1cc(S(=O)(=O)N2CCC(c3noc(-c4ccncc4)n3)C2)cn1 (centres undefined) | x | x | x | x | x | 28%
COc1ccc2oc(/C=C/N(C)C)c(C(=O)c3ccc(Cl)cc3)c2c1 | -16% | -19% | -2% | 3% | u | 7.1µM*
Clc1ccccc1CN1CCC(Cc2ccccc2)CC1 | 1% | 4% | -5% | 8% | 4% | u
COc1ccc(C2=CC3=C(Br)C(=O)C(C)(OC(=O)c4ccco4)C(=O)C3=CO2)cc1 (centres undefined) | -2% | -21% | -3% | -12% | 50µM* | x
